Measurements reported in PubChem BioAssay (Tox21).
Results filed as inconclusive are left out. Calls of active or inactive are those of the source. Unless noted, the call rests on the fitted dose curve.

How the values were obtained:
[1] = Nuclear factor erythroid 2-related factor 2/antioxidant responsive element (Nrf2/ARE) small molecule agonists: qHTS cell viability counter screen in human keratinocytes (AID 1919968; active means well fitted curve in the direction sought with a large enough effect in the repeat runs; an effect the other way counts as inactive or inconclusive; further: nearly all actives have a fitted effect of over 55% in size)
Summary of the method: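 Viability counter-screen: KeratinoSens reporter cells, DMSO-delivered compounds, 23 h at 37 C, CellTiter-Fluor fluorescence.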

[2] = Nuclear factor erythroid 2-related factor 2/antioxidant responsive element (Nrf2/ARE) small molecule agonists: luciferase reporter gene qHTS assay in human keratinocytes (AID 1919969); further: nearly all actives have a fitted effect of over 35% in size
[3] = target: Gonadotropin-releasing hormone receptor (Homo sapiens) (UniProt P30968); test: Human gonadotropin-releasing hormone receptor (GnRHR) small molecule agonists, calcium flux assay in GnRHR-HEK293 cells (AID 1920063); further: nearly all actives have a fitted effect of over 35% in size
Gonadotropin-releasing hormone receptor (Homo sapiens), sequence (P30968 whole entry, looked up): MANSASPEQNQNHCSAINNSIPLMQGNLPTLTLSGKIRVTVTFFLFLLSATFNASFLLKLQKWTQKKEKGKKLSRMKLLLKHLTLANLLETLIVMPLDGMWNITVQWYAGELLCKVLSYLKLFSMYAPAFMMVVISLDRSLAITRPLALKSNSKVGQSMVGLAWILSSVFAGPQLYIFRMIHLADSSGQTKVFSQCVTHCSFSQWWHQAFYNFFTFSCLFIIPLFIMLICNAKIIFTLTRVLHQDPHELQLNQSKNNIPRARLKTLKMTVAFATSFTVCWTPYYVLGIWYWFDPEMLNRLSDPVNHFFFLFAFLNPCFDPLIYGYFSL
Summary of the method: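 Tox21-format agonist screen using human GnRHR-expressing HEK293 cells and a fluorescent calcium dye; kinetic 3-min fluorescence reading after compound addition, 15-point concentration series run in triplicate.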

[4] = target: KiSS-1 receptor (Homo sapiens) (UniProt Q969F8); test: Human kisspeptin (KISS1R) small molecule agonists, calcium flux assay in KISS1R-HEK293 cells (AID 1920064; active means well fitted curve in the direction sought with a large enough effect in the repeat runs; an effect the other way counts as inactive or inconclusive)
KiSS-1 receptor (Homo sapiens), sequence (Q969F8 whole entry, looked up): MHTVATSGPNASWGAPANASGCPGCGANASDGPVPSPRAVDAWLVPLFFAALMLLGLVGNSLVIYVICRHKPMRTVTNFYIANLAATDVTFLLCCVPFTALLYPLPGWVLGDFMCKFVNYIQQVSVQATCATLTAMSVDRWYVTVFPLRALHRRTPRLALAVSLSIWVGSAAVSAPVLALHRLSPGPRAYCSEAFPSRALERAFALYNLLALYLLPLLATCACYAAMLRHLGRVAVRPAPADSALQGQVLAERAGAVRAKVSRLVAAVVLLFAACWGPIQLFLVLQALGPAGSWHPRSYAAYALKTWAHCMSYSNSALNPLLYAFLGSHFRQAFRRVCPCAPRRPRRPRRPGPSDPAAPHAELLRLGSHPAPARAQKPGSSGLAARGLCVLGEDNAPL
Summary of the method: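 Intracellular calcium mobilization in KISS1R-HEK293 cells was recorded by fluorescence (Ex/Em 480/540) for 3 min following compound addition to cells pre-loaded 1 h with calcium dye.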

[5] = G protein-coupled receptor (GPCR) small molecule agonists, calcium flux assay: HEK293 wild type cell line counter screen (AID 1920065)
Summary of the method: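 In this agonist-mode screen, ATP is the positive control and DMSO the vehicle. Cells grow 18 h before a 1 h dye incubation at 37 C; signal is taken at Ex/Em 480/540 over 3 min.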

[6] = p53 small molecule agonists, cell-based qHTS assay with human liver microsomes (AID 1963577)
Summary of the method: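 Compounds act here after metabolic activation: human liver microsomes and NADPH, both at 0.5 mg/mL final, were co-added to p53RE-bla cells. Incubation ran 16 h at 37 C, followed by LiveBLAzer detection.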

[7] = p53 small molecule agonists, cell-based qHTS assay with rat liver microsomes (AID 1963578)
Summary of the method: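 Read-out is beta-lactamase reporter fluorescence (LiveBLAzer, 2 h, room temperature, dark) in p53RE-bla cells treated 16 h at 37 C with compound, rat liver microsomes and NADPH, both 0.5 mg/mL final.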

[8] = p53 small molecule agonists, cell-based qHTS assay with human liver microsomes: qHTS cell viability counter screen (AID 1963579); further: nearly all actives have a fitted effect of over 45% in size
Summary of the method: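 Cells carrying the p53 response-element beta-lactamase reporter are treated for 16 h at 37 C with test compounds in the presence of human liver microsomes and NADPH (both 0.5 mg/mL final); ATP-based CellTiter-Glo luminescence then reports viability.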

[9] = p53 small molecule agonists, cell-based qHTS assay with rat liver microsomes: qHTS cell viability counter screen (AID 1963580); further: nearly all actives have a fitted effect of over 45% in size
Summary of the method: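 In HCT-116 cells carrying a p53 response element-bla reporter, compounds were metabolically activated in situ by rat liver microsomes with NADPH over 16 h. Cell ATP content then served as the cytotoxicity measure.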

[10] = p53 small molecule agonists, cell-based qHTS assay: qHTS cell viability counter screen (AID 1963581); further: nearly all actives have a fitted effect of over 45% in size
Summary of the method: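 Compounds are pinned onto HCT-116 p53RE-bla cells and left 16 h at 37 C. Following the reporter FRET read, ATP is quantified by CellTiter-Glo luminescence after 30 min at room temperature.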

[11] = p53 small molecule agonists, cell-based qHTS assay (AID 1963582; active means well fitted activation curve with a large enough effect in the signal ratio in the repeat runs, not every such curve was filed as active; the % refers to the signal ratio)
Summary of the method: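 Agonist activity was scored from beta-lactamase FRET fluorescence in p53RE-bla cells treated 16 h at 37 C with compounds in DMSO, substrate incubation being 2 h at room temperature.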

[12] = target: 5-hydroxytryptamine receptor 2A (Homo sapiens) (UniProt P28223); test: 5-hydroxytryptamine receptor 2A (HTR2A) small molecule antagonists, cell-based qHTS assay (AID 1963586); further: nearly all actives have a fitted effect of over 45% in size
5-hydroxytryptamine receptor 2A (Homo sapiens), sequence (P28223 whole entry, looked up): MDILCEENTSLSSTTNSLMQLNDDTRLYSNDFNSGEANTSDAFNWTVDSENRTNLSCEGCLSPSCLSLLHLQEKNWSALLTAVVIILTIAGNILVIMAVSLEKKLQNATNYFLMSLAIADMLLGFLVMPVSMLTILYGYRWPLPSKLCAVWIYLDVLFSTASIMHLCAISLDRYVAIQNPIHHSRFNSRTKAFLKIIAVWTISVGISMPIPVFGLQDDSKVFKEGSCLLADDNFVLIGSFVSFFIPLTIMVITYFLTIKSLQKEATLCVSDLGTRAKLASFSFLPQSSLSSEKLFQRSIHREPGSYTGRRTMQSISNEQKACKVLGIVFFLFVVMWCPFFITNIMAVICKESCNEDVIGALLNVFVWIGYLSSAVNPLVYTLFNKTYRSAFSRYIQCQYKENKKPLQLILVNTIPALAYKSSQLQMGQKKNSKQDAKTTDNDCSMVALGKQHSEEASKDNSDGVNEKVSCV
Summary of the method: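 Antagonist-mode intracellular calcium assay: DOI (4 nM) added after 5 min compound pre-incubation at room temperature to dye-loaded HTR2A-CHO cells. Fluorescence followed for 3 min, sampled every second.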

[13] = target: 5-hydroxytryptamine receptor 2A (Homo sapiens) (UniProt P28223); test: 5-hydroxytryptamine receptor 2A (HTR2A) small molecule agonists, cell-based qHTS assay (AID 1963587); further: nearly all actives have a fitted effect of over 30% in size
Summary of the method: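 HTR2A-CHO cells, plated 18 h at 37 C/5% CO2, dye-loaded 1 h at 37 C; compounds in DMSO added by pin tool (agonist mode). Intracellular calcium flux read as kinetic fluorescence on FDSS over 2 min at 1 s intervals.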

[14] = target: Muscarinic acetylcholine receptor M1 (Homo sapiens) (UniProt P11229); test: Cholinergic receptor muscarinic 1 (CHRM1) small molecule antagonists, cell-based qHTS assay (AID 1963588); further: nearly all actives have a fitted effect of over 40% in size
Muscarinic acetylcholine receptor M1 (Homo sapiens), sequence (P11229 whole entry, looked up): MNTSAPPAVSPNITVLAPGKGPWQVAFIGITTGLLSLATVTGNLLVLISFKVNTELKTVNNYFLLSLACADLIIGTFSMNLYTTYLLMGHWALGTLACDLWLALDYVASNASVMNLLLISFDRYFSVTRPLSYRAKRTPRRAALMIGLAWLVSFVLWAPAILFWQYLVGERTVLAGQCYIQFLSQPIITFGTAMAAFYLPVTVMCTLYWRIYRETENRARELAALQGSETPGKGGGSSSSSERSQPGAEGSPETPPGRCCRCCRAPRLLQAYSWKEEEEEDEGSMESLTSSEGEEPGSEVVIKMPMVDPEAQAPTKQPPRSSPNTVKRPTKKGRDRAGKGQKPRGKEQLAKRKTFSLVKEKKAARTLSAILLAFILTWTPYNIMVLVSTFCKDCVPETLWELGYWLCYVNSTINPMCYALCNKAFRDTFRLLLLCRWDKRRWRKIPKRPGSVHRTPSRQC
Summary of the method: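 CHRM1-CHO calcium-flux assay, antagonist mode. Cells were seeded 18 h, dye-loaded 1 h at 37 C and given compound for 5 min at RT, then acetylcholine was added at 50nM. FDSS fluorescence was read 3 min; 15 concentrations, three runs.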

[15] = target: Muscarinic acetylcholine receptor M1 (Homo sapiens) (UniProt P11229); test: Cholinergic receptor muscarinic 1 (CHRM1) small molecule agonists, cell-based qHTS assay (AID 1963589); further: nearly all actives have a fitted effect of over 35% in size
Summary of the method: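 Stable CHRM1-CHO cells (human receptor) were incubated 18 h, dye-loaded for 1 h at 37 C and exposed to test compounds for agonist activity, with calcium-dependent fluorescence followed kinetically.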

[16] = cAMP Responsive Elements (CRE) small molecule agonists, cell-based qHTS assay (AID 1963590)
Summary of the method: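 FRET-based beta-lactamase readout (LiveBLAzer B/G, 2 h RT) quantified CRE activation in HEK 293T CRE-bla cells after 3 h treatment with DMSO-dissolved compounds.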

[17] = cAMP Responsive Elements (CRE) small molecule antagonists, cell-based qHTS assay (AID 1963591; active means well fitted inhibition curve with a large enough effect in the signal ratio in the repeat runs, not every such curve was filed as active; the % refers to the signal ratio)
Summary of the method: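 qHTS in CRE-bla HEK 293T cells: compound in DMSO, then 0.25 uM NKH477 (final), 3 h at 37 °C/5% CO2; beta-lactamase FRET read-out after 2 h substrate incubation.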

[18] = target: Beta-2 adrenergic receptor (Homo sapiens) (UniProt P07550); test: Adrenergic beta2 receptor (ADRB2) small molecule antagonists, cell-based qHTS assay (AID 1963592); further: series mostly up to about 92 µM; nearly all actives have a fitted effect of over 50% in size
Beta-2 adrenergic receptor (Homo sapiens), sequence (P07550 whole entry, looked up): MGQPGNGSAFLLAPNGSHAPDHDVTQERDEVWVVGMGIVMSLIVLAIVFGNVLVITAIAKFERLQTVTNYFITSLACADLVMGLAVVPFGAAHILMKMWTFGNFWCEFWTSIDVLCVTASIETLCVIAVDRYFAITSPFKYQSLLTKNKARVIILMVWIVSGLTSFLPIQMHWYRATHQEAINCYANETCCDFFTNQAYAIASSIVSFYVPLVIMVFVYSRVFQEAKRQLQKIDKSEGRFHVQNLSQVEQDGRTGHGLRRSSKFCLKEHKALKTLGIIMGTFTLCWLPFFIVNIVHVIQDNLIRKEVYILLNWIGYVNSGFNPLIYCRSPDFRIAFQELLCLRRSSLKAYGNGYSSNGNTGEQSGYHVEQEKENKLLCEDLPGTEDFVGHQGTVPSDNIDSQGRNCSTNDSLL
Summary of the method: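 Cells (CHO, stable ADRB2 overexpression) incubated 18-20hr at 37C; compounds added from DMSO; agonist mix (1nM isoproterenol, 100uM IBMX, 25uM Ro-20-1724) added; 0.5hr RT; d2-cAMP and anti-cAMP-cryptate added; 1hr RT; 665/615 nm read.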

[19] = target: Beta-2 adrenergic receptor (Homo sapiens) (UniProt P07550); test: Adrenergic beta2 receptor (ADRB2) small molecule agonists, cell-based qHTS assay (AID 1963593);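 further: CHO cells stably overexpressing human ADRB2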
Summary of the method: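 CHO cells stably over-expressing ADRB2 were plated overnight at 37C, then dosed with compounds plus a stimulation mix containing 100uM IBMX and 25uM Ro-20-1724 for 0.5hr at room temperature. cAMP was measured by HTRF competition, 1hr.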

[20] = target: D(2) dopamine receptor (Homo sapiens) (UniProt P14416); test: Dopamine D2 receptor (DRD2) small molecule agonists, cell-based qHTS assay (AID 1963594); further: nearly all actives have a fitted effect of over 35% in size
D(2) dopamine receptor (Homo sapiens), sequence (P14416 whole entry, looked up): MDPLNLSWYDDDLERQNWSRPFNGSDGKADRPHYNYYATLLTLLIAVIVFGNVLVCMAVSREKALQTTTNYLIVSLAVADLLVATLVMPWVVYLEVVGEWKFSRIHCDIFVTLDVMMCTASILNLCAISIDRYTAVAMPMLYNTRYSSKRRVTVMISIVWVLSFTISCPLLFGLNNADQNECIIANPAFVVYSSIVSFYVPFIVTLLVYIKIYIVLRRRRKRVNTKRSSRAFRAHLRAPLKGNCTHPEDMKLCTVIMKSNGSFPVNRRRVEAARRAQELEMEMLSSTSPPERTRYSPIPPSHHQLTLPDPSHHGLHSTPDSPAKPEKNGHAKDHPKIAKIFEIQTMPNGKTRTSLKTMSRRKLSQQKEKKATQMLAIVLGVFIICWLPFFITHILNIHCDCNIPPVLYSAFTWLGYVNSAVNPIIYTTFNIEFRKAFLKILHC
Summary of the method: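 HEK293 cells stably expressing DRD2 were cultured 24 h at 37 C, then given Ro20-1724 (0.1 mM final) and compounds for 10 min at room temperature. NKH477 (200nM) was then added for 30 min. cAMP was read by HTRF.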

Measured: Potency

C1CCSC1
inactive: all assays above

OC/C=C/CO
inactive: all assays above

CCCCCC(CC)OC(=O)CCCOc1ccc(Cl)cc1Cl (stereo not given)
inactive: all assays above

CC(=O)N1C[C@H](O)C[C@H]1C(=O)O
inactive: all assays above

C[Si](C)O[Si](C)C
inactive: all assays above

CCCCOC(=O)CCCCCCCC(=O)OCCCC
inactive: all assays above

CC(C)(O)Cc1ccccc1
inactive: all assays above

NC(=O)NC1N=C([O][Al])NC1=O (stereo not given)
inactive: all assays above

CC(O)C(C)O (stereo not given)
inactive: all assays above

O=c1[nH]c2ccccc2c(=O)n1CCCl
inactive: all assays above

O=C(C(=O)c1ccccc1)c1ccccc1
inactive: all assays above

CO[C@@]1(NC(=O)C(C(=O)O)c2ccc(O)cc2)C(=O)N2C(C(=O)O)=C(CSc3nnnn3C)CO[C@@H]21 (stereo not given in full)
inactive: all assays above

FC(F)(F)c1ccccc1-n1ccnc1
inactive: all assays above

CC(C)=CCCC(C)CCOC(=O)C(C)C (stereo not given)
inactive: all assays above

C#CC(O)CCC (stereo not given)
inactive: all assays above
